# Entries with a potency or affinity are not part of this list. Results filed as inconclusive are left out. A number with no mark means an inactive call. The source made the active and inactive calls.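 Rule for the calls: active = signal loss with fitted half-maximal concentration at or below twice the top valid tested dose in every test run; inconclusive = runs disagree, flat 30 to 70% signal loss, or poor fit; inactive = all runs flat, opposite direction, or potency beyond limit.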
# Assay: general mammalian cell viability loss – inhibitor set, cherry-pick, set 2, cytotoxicity control for miR-122 modulator project, dose response (AID 720697);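 note: 0% = median of neutral control wells and -100% = MG132 positive control wells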
# Settings: HEK293T viability, CellTiter-Glo luminescence, 48 h; series mostly up to 26 µM
SMILES,outcome,"activity change, negative = cytotoxicity"
CN1C(=O)c2cc(NC(=O)Nc3ccccc3F)ccc2OC[C@@H]2O[C@H](CC(=O)O)CC[C@@H]21,inactive,
CCC(=O)N1[C@H](CN(C(C)C)S(C)(=O)=O)[C@@H](c2ccccc2)[C@@H]1CO,inactive,
CCCNC(=O)C[C@@H]1CC[C@@H]2[C@H](COc3ccc(NC(=O)c4cc(F)cc(F)c4)cc3C(=O)N2C)O1,inactive,
Cc1ccc(-c2cnc3c(c2)C(=O)N([C@H](C)CO)C[C@@H](C)[C@H](CN(C)CC2CCCCC2)O3)cc1,inactive,
C[C@H](CO)N1C[C@H](C)[C@H](CN(C)C(=O)NC2CCCCC2)Oc2ncc(-c3cccc(C(F)(F)F)c3)cc2C1=O,inactive,
O=C(c1cccnc1)N1C[C@H]2[C@@H](c3ccccc31)[C@H](CO)N2C(=O)Nc1ccccc1Cl,inactive,
C[C@@H]1CN([C@H](C)CO)S(=O)(=O)c2ccc(C#CC3(O)CCCC3)cc2O[C@@H]1CN(C)C(=O)c1cccnc1,inactive,
C/C=C/c1ccc([C@@H]2[C@@H](CO)N(Cc3ccccn3)[C@H]2CNC(=O)CC)cc1,inactive,
CCC(=O)N1C[C@H]2[C@@H](c3ccccc31)[C@H](CO)N2C(=O)Nc1ccccc1F,inactive,
CCCNC(=O)N1C[C@@H]2[C@H](c3ccccc31)[C@H](CO)N2C(=O)C1CCOCC1,inactive,
CCC(=O)N1[C@H](CN(CC)C(=O)c2ccccc2)[C@@H](c2ccccc2)[C@@H]1CO,inactive,
CC(C)Oc1ccc(CNCCC2(C(C)C)CCOC(C)(C)C2)cc1 (centres undefined),inactive,
CCCNC(=O)C[C@H]1CC[C@@H]2[C@H](COc3ccc(NS(=O)(=O)c4ccccc4C)cc3C(=O)N2C)O1,inactive,
N=c1n(CC(=O)c2ccc(Br)s2)c2ccccc2n1Cc1ccccc1,inactive,
O=C(NC[C@H]1N[C@H](CO)[C@@H]1c1ccc(-c2ccccc2F)cc1)c1ccccc1,inactive,
CCNC(=O)C[C@H]1CC[C@H]2[C@@H](COc3ccc(NS(C)(=O)=O)cc3C(=O)N2C)O1,inactive,
C=CCc1ccccc1OCC(O)CN1CCN(CCN2C(=O)c3cccc4cccc(c34)C2=O)CC1 (centres undefined),inactive,
Cc1ccccc1NC(=O)Nc1ccc2c(c1)C(=O)N(C)[C@@H]1CC[C@H](CC(=O)NCC3CC3)O[C@@H]1CO2,inactive,
CC(=O)Oc1ccc2c(c1)C(=O)c1ccccc1CO2,inactive,
COc1cccc(CNC(=O)C[C@H]2CC[C@@H]3[C@@H](COc4ccc(NC(C)=O)cc4C(=O)N3C)O2)c1,inactive,

SMILES,outcome,"activity change, negative = cytotoxicity"
CC(C)CC#Cc1ccc2c(c1)O[C@H](CN(C)C(=O)c1cnccn1)[C@H](C)CN([C@@H](C)CO)S2(=O)=O,inactive,
C/C=C/c1ccc2c(c1)O[C@H](CN(C)C(=O)Cc1cccnc1)[C@H](C)CN([C@H](C)CO)S2(=O)=O,inactive,
COc1cccc(C(=O)N2C[C@H]3[C@@H](c4ccccc42)[C@H](CO)N3C(C)=O)c1,inactive,
C[C@@H]1CN([C@@H](C)CO)S(=O)(=O)c2ccc(C#CC3CC3)cc2O[C@@H]1CN(C)C(=O)c1cccc(F)c1,inactive,
CN1C(=O)c2cc(NC(=O)c3ccc(C(F)(F)F)cc3)ccc2OC[C@@H]2O[C@@H](CC(=O)NCc3ccc4c(c3)OCO4)CC[C@@H]21,inactive,
NC(=O)c1cn(-c2ccccc2)nc1-c1cc2ccccc2oc1=O,inactive,
COc1cc(C(=O)Nc2ccc(S(=O)(=O)N3CCCCC3C)cc2)cc(OC)c1OC (centres undefined),inactive,
CC(=O)Nc1ccc2c(c1)C(=O)N(C)[C@H]1CC[C@H](CC(=O)NC3CCCCC3)O[C@@H]1CO2,inactive,
C[C@@H]1CN([C@H](C)CO)S(=O)(=O)c2ccc(C3=CCCC3)cc2O[C@@H]1CN(C)C(=O)c1cnccn1,inactive,
N=c1c2c(-c3ccccc3)c(-c3ccccc3)n(Cc3ccccc3)c2ncn1CCO,inactive,
CC(C)C(=O)Nc1ccc2c(c1)C(=O)N(C)[C@@H]1CC[C@H](CC(=O)NCC3CC3)O[C@H]1CO2,inactive,
O=c1c2c3c(sc2nc2n1CCC2)CCCC3,inactive,
c1ccc(-n2nnnc2NCCc2c[nH]c3ccccc23)cc1,inactive,
CN1C(=O)c2cc(NC(=O)Nc3ccccc3Cl)ccc2OC[C@H]2O[C@H](CC(=O)O)CC[C@H]21,inactive,
CC1(C)CC(=O)c2cnc(NC(=O)c3ccco3)nc2C1,inactive,
O=C(Nc1ncc(Cc2cccc(C(F)(F)F)c2)s1)c1ccc(-c2cccc([N+](=O)[O-])c2)o1,,-25.5% [at 6 µM]
O=C(Nc1ccc(CN2CCOCC2)cc1)c1ccc(-c2ccc(Cl)cc2Cl)o1,inactive,
CNC(=O)C[C@H]1CC[C@@H]2[C@H](COc3ccc(NC(=O)c4ccccc4OC)cc3C(=O)N2C)O1,inactive,
C[C@@H]1CN([C@H](C)CO)S(=O)(=O)c2ccc(C3=CCCC3)cc2O[C@@H]1CN(C)C(=O)c1ccc(F)cc1,inactive,

# — PubChem BioAssay AID720697 (Broad Institute, 2013)
